The values that follow come from PubChem BioAssay (EPA / NIEHS).

Inconclusive results are not listed. Activity calls are given as the source filed them. The calls were made as follows, unless noted: active = hit-call score of the fitted dose curve at least 0.9, where 1 is the maximum; inactive = score below 0.9.

Experiment [1] is described as follows: CCTE_Deisenroth_5AR_NBTE_acceptor: CCTE's 5alpha-reductase NanoBRET Target Engagement Assay - Autofluorescence Screen, Deisenroth Lab (AID 2284321).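 Also: compound fluorescence in the acceptor channel under 460 nm excitation flags autofluorescence artifacts.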 As to conditions: actives raise or lower the signal. The method in brief:
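Chemicals diluted to a nominal 100 uM in DMSO were scanned at 460 nm excitation. Samples were read in three independent runs (n=3). Gain or loss of acceptor signal was fitted relative to DMSO.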
On the technique in general: In BRET a luciferase serves as donor, and the signal depends on an acceptor being close.

Another experiment deals with SRD5A2 (gene 6716). In words: CCTE_Deisenroth_5AR_NBTE_ratio: CCTE's 5alpha-reductase NanoBRET Target Engagement Assay - Ratio, Deisenroth Lab (AID 2284322). Conditions: actives raise or lower the signal. The method in brief: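 Reverse-transfect HEK293T with pNLF1-C-SRD5A2, express 20 h. Pre-incubate cells with chemical 3 h (8-point series, 10 nM - 29.9 uM, duplicate). Add testosterone tracer, 2 h more. Add substrate/inhibitor, read donor and acceptor emission.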

Experiment [2] can be described thus: CCTE_Mundy_HCI_iCellGluta_NOG_NeuriteLength: CCTE's Neurite Outgrowth Assay in iCellGluta cells for Neurite Length, Mundy Lab (AID 2284318; active = hit-call score of the fitted dose curve at least 0.9, where 1 is the maximum). A digest of the protocol: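 Automated high-content imaging of betaIII-tubulin (Alexa Fluor-488) and Hoechst-stained cells gave neurite length, normalized to the DMSO baseline.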
Experiment [3] can be described thus: CCTE_Mundy_HCI_iCellGluta_NOG_NeuronCount: CCTE's Neurite Outgrowth Assay in iCellGluta cells for Neuron Count, Mundy Lab (AID 2284340; active = hit-call score of the fitted dose curve at least 0.9, where 1 is the maximum;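 also: cells fixed about 48 h after compound addition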). The method in brief: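 Neuron count read by automated high-content imaging of Hoechst 33342 and betaIII-tubulin/Alexa Fluor-488 labelling in human iPSC glutamatergic neurons. Activity fitted relative to DMSO.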
Experiment [4] can be described thus: CCTE_Mundy_HCI_iCellGluta_NOG_NeuriteCount: CCTE's Neurite Outgrowth Assay in iCellGluta cells for Neurite Count, Mundy Lab (AID 2284342; active = hit-call score of the fitted dose curve at least 0.9, where 1 is the maximum;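 also: chemical exposure about 48 hours starting 2 hours after plating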).
The nature of experiment [5]: CCTE_Deisenroth_H295R-HTRF_384WELL_ESTRADIOL: CCTE's H295R-HTRF Assay Evaluation of Estradiol Concentration, Deisenroth Lab (AID 2284361). Conditions: actives raise or lower the signal. The method in brief:
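H295R cells exposed 48 h to chemicals at 0.001 - 100 uM final (nine points, triplicate); estradiol in conditioned medium measured by HTRF immunoassay, fitted bidirectionally versus DMSO. Viability by CellTiter-Glo on same plates.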
(In general: TR-FRET usually uses a lanthanide donor and a delayed reading to cut background.)

In a further experiment the test system is SERPINA7 (gene 6906). The experiment can be described thus: CCTE_GLTED_hTBG: CCTE's human Thyroxine-binding Globulin (TBG) Inhibition Assay, Great Lakes Toxicology and Ecology Division (GLTED) Lab (AID 2284343; active = hit-call score of the fitted dose curve at least 0.9, where 1 is the maximum;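 also: active chemicals lower fluorescence versus DMSO baseline by displacing probe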). The method in brief: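 Measures how far test chemicals displace ANSA bound to purified human TBG. The read-out is fluorescence at 380 nm excitation and 475 nm emission, taken after 2 h of incubation.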

For a further experiment, the system named is TTR (gene 7276). In words: CCTE_GLTED_hTTR_0.5uM: CCTE's human Transthyretin (hTTR) Inhibition Assay, with 0.5uM TTR, Great Lakes Toxicology and Ecology Division (GLTED) Lab (AID 2284320). A digest of the protocol:
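Cell-free displacement assay in which human TTR at 0.5 uM was incubated with test chemical for 2 h. Displacement of the ANSA probe was read by fluorescence at 380 nm excitation/475 nm emission. Loss of signal was fitted in the positive direction versus DMSO.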

The nature of experiment [6]: IUF_NPC2-5_viability_120hr: Viability Assessment at 120 hours in the Leibniz Research Institute for Environmental Medicine (IUF) Neural Progenitor Cell Migration and Differentiation Assay (NPC2-5) (AID 2284312). A digest of the protocol: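 Alamar blue resorufin fluorescence read after 5 days of differentiation, with compound present from day 0 and replenished at day 3. Primary hNPC spheres on laminin-coated plates, 37C; seven concentrations plus solvent control, fitted against DMSO.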

Experiment [7] in a line: TAMU_PeakParms_SingleDonor1434_Asystole: Texas A&M University (TAMU) 1.5-hr Human Induced Pluripotent Stem Cell (iPSC)-derived Cardiomyocytes Calcium (Ca+2) Flux Assay for Cardiotoxicity: Asystole (quiescence of beating) (AID 2284328; active = hit-call score of the fitted dose curve at least 0.9, where 1 is the maximum). The method in brief: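 Average Ca2+-flux peak frequency (beats/s) was recorded in single-donor iPSC-derived cardiomyocytes after 90 min exposure (0.2–100 uM final, 0.5% DMSO). Asystole POD set as EC95 against DMSO, no preprocessing.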

Experiment [8] can be described thus: IUF_NPC1_cytotoxicity_72hr: Cytotoxicity Assessment at 72 hours in the Leibniz Research Institute for Environmental Medicine (IUF) Neural Progenitor Cell Proliferation Assay (NPC1) (AID 2284332; active = hit-call score of the fitted dose curve at least 0.9, where 1 is the maximum;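 also: rising LDH signal means more cytotoxicity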). A digest of the protocol: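 hNPC spheres (fetal brain, gestational week 16-19) grown under proliferative EGF/FGF conditions, pH 7.2-7.6, were treated continuously for 72 h. Cytotoxicity came from LDH-coupled resazurin fluorescence in each well's supernatant.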

As usually defined, the AC50 is the concentration giving half of the maximal activity seen. As to `O=C(Nc1ccc2[nH]ccc2c1)c1cc2cc(F)ccc2n1Cc1cccc(F)c1`, the molecule was called inactive in experiment [1]. For the same molecule, the half-maximal activity concentration (AC50) in the experiment with SRD5A2 (gene 6716) was 3.93 µM (active).

With `C=C(C)C(=O)[O][Sn]([CH2]CCC)([CH2]CCC)[CH2]CCC`, the half-maximal activity concentration (AC50) is 0.241 µM (active) in experiment [2]; 5.27 µM (active) in experiment [1]; 4.42 µM (active) in the experiment on SRD5A2 (gene 6716); 0.202 µM (active) in experiment [3]; 0.188 µM (active) in experiment [4].

With `Fc1ccc(C2(Cn3cncn3)OC2c2ccccc2Cl)cc1` (centres undefined), in experiment [5], the half-maximal activity concentration (AC50) was 1.14 µM (active).

`CCC1(c2ccc(N)cc2)CCC(=O)NC1=O` (centres undefined): the call (in experiment [1]; with SRD5A2 (gene 6716); in experiment [5]) was inactive.

Turning to `CC(C)(c1ccccc1)c1ccc(O)c(C(C)(C)c2ccccc2)c1`, the AC50 with SERPINA7 (gene 6906) was 7.35 µM (active).

For `O=C(O)C(F)(F)C(F)(F)C(F)(F)C(F)(F)C(F)(F)C(F)(F)F`, the result in [2] and in experiment [3] was inactive. For the same molecule, the concentration at half-maximal activity (AC50) in the experiment with TTR (gene 7276) was 395 nM (active).

For the molecule `O=[N+]([O-])c1ccc(O)c([N+](=O)[O-])c1`, the call in [1] was inactive. Also, the AC50 was 64.9 µM (active) in the experiment on SRD5A2 (gene 6716) and 21.9 µM (active) in the experiment on SERPINA7 (gene 6906).

Consider `CCOP(=S)(OCC)Oc1nc(Cl)c(Cl)cc1Cl`, for which the result (in [6]; in [1]; with SRD5A2 (gene 6716); in experiment [7]; in experiment [8]) was inactive. Moreover, in the experiment on SERPINA7 (gene 6906), the AC50 is 18.6 µM (active).

For the molecule `CCN1CCC2(CC1)COc1cc3c(cc12)N(C(=O)c1ccc(-c2ccc(-c4nnc(C)o4)cc2C)cc1)CC3`, the values for the AC50 (in experiment [1]; with SRD5A2 (gene 6716)) were 2.17 µM (active) and 5.8 µM (active), respectively.

`CCC(C)(C)c1ccc(O)c(C(C)(C)CC)c1`: the AC50 in the experiment on SERPINA7 (gene 6906) was 13.3 µM (active).

With `CC(=O)[O][Hg][c]1ccccc1`, the figures for the AC50 (in [1]; in the experiment with SRD5A2 (gene 6716)) were 25.3 µM (active) and 50 µM (active), respectively.

With `Oc1cccc2cccnc12`, the outcome in [7] was inactive.

`O=C1C(Cl)=C(Cl)C(=O)c2ccccc21`: the molecule was classed as inactive (in [1]; in the experiment on SRD5A2 (gene 6716)). Further, in the experiment on SERPINA7 (gene 6906), the AC50 is 43.7 µM (active).

`CCC[CH2][Sn]([CH2]CCC)([CH2]CCC)[O]C(=O)c1ccccc1`: the AC50 in experiment [1] is 6.56 µM (active); in the experiment on SRD5A2 (gene 6716), 10 µM (active).

Take `COP(=O)(OC)O/C(=C\Cl)c1cc(Cl)c(Cl)cc1Cl`: the concentration at half-maximal activity (AC50) in experiment [6] is 1.06 µM (active); in experiment [2], 51.5 µM (active); in [8] it was 75.5 µM (active); in experiment [3], 51.5 µM (active); in experiment [4], 51.5 µM (active); with SERPINA7 (gene 6906), 10.1 µM (active).

With `COP(=S)(OC)Oc1ccc(Sc2ccc(OP(=S)(OC)OC)cc2)cc1`, in the experiment with SERPINA7 (gene 6906), the AC50 was 2.89 µM (active).

As to `ClC(Cl)=C(Cl)C(Cl)=C(Cl)Cl`, the outcome in experiment [7] was inactive.

`Oc1ccc(-c2ccccc2)cc1`: the half-maximal activity concentration (AC50) in the experiment with SERPINA7 (gene 6906) was 31.2 µM (active).
